# Only a selection was taken, and hits are over-represented in it overall.
# UbGFP stabilizer = Ubiquitin-GFP Assay | Ubiquitin-GFP reporter cells, proteasome inhibition, GFP fluorescence; response scale: untreated = 0%, 10 µM MG-132 = 100% | Potency, µM (series often up to 45.9 µM), for inactives: at the top dose activation (GFP accumulation), actives largely listed as activators | 67,000 tested, under 10 active | AID 526, 2006; active means well fitted activation curve with a large enough effect, not every such curve was filed as active; inconclusive means small, poorly fitted or top-dose-only effect, or another doubt; inactive means no such curve, though single readings can be large or run the other way; further: potency means the concentration at half of the fitted maximal effect
#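 Reporter cells (U2OS, ubiquitin-G76V-GFP fusion) are plated overnight, then treated 4 hr at 37 °C with compound titrations from 46 uM down to 2.9 nM. Activity is scaled against untreated cells and 10 uM MG-132.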
# Imprint erasure = qHTS Assay for Compounds that Induce Erasure of Genomic Imprints. mouse ES Peg3-LacZ reporter, beta-gal luminescence, 40 h. Potency, µM (top dose mostly 60.7 µM), inactives show top-dose activity change, positive = activation, most hits filed as activators. 0.02% of 110,000 active; further: potency means the concentration at half of the fitted maximal effect
#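 Each well holds 300 Peg3LacZ-Neo (maternal) female ES cells incubated 40 h at 37C, 5% CO2. LacZ is measured by BetaGlo luminescence, with AC50 and maximum efficacy derived from dose-response curves.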
# HBB splicing = qHTS Assay for Modulators of Hemoglobin Beta Chain Splicing. Potency, µM (top dose mostly 46.1 µM), for inactives: top-dose activation, most hits filed as activators. HBB splicing reporter cell assay, activation; EGFP reporter with mutant IVS2-654 intron; response scale: normalised to 500 nM splice-correcting PNA. AID 925, 2007. 0.06% of 65,000 active; further: potency means the concentration at half of the fitted maximal effect; 0% is about no effect
#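 Compounds were applied for 2 days to HeLa EGFP-654 cells, 500/well in Optimem with 2% FCS. The reporter's EGFP is disrupted by mis-splicing of beta-globin intron IVS2-654. Readout: summed well GFP fluorescence from 488 nm laser scanning; reference was 500 nM antisense […] 654 PNA.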
# Epigenetic mod = qHTS Assay for Epigenetic Modulators | mouse C127i GFP locus derepression, cytometry, 30 h | Potency, µM (series often up to 46.1 µM), for the others: at the highest dose GFP derepression (activation) | 0.09% of 68,000 active | AID 597, 2007; further: % of control where 0% means no effect
#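 Derepression screen: silenced CMV-GFP reporter in murine C127i cells, 30 h compound incubation at 37 C, washed cells imaged by laser-scanning cytometer to enumerate GFP-expressing objects of 20 to 120 um.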
# ERK AVP inh = qHTS Assay for Inhibitors of the ERK Signaling Pathway using a Homogeneous Screening Assay; HEK293-V1b, vasopressin-stimulated pERK AlphaScreen; AID 995, 2007; Potency, µM (top dose mostly 57.5 µM), without a hit: top-dose activity, negative = inhibition, hits mostly inhibitors; 0.99% of 72,000 active; further: potency means the concentration at half of the fitted maximal effect; on the % scale 0 is the no-effect control and ±100 the full control effect; nearly all actives have a fitted effect of over 55% in size
#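 V1b-HEK293 cells; cpd 30 min 37C; 25 nM vasopressin 5 min; lyse 10 min; AlphaScreen beads 5 hr RT. Normalized to DMSO basal and 25 nM vasopressin; AC50 by Hill fit.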
# * hit, by the source's call; ? = inconclusive; . = not tested or not shown; [ ] = remark or other dose. Unless noted, the call rests on the fitted dose curve; in most records, active means well fitted curve in the direction sought with a large enough effect; inconclusive means small, poorly fitted or top-dose-only effect, or another doubt; inactive means no such curve, though single readings can be large; an effect the other way counts as inactive or inconclusive.
SMILES,UbGFP stabilizer,Imprint erasure,HBB splicing,Epigenetic mod,ERK AVP inh
Cc1cc(N2CCN(S(=O)(=O)c3ccccc3)CC2)c2ccccc2n1,3%[9.17 µM],-15%,-1%[0.0738 µM],0%,32µM*
COc1ccc2c(c1)OC/C(=C/c1ccc(O)c(O)c1)C2=O,.,-27%,.,.,-1%
CCc1ccccc1NC(=O)CSc1nc2c(c(=O)[nH]1)CN(Cc1ccccc1OC)CC2,.,-3%[10.9 µM],.,.,.
O=C(Nc1ccc(-c2nc3ccccc3o2)c(O)c1)c1cc(-n2cnnc2)ccc1Cl,-3%,3%,3%,14%,6.3µM*
O=C(COc1ccc(Br)cc1CO)Nc1ccc(F)cc1,13%,8%,-1%,2%,40µM*
CN1CCN(c2ncc3nc(-c4ccccc4)c(=O)n(C)c3n2)CC1,-3%,10µM*,0%,14%[9.22 µM],0%
O=C(CS(=O)(=O)Cc1ccccc1)Nc1nc2ccccc2s1,2%,-5%,-1%,1%,25µM*
COC(=O)C(C)Sc1nc2c(c(=O)n(C)c(=O)n2C)n1CCC(C)C (centres undefined),.,.,.,2%[20.6 µM],.
O=C(O)CCC(=O)Nc1nnc(C(F)(F)F)s1,0%,8%,-1%,1%,0%
COc1ccccc1NC(=O)C(=O)c1cc(C)n(-c2cc(C)cc(C)c2)c1C,.,11%[10.9 µM],.,.,.
Cc1cccc(CNc2ccnc(-c3cccc(NS(C)(=O)=O)c3)n2)c1,-4%,-4%,1%,0%[9.22 µM],13µM*
Nc1c(C(=O)OCC2CCCO2)c2nc3ccccc3nc2n1-c1ccc2c(c1)OCCO2 (centres undefined),27%,-21%,2%,0%,20µM*
N#CC(C(=O)NCc1ccccc1)c1nc2ccccc2nc1N1CCCC1 (centres undefined),12%,-5%,10µM*,?,0%
COc1ccc(CNc2oc(-c3ccccc3)nc2C#N)cc1,3%,-7%,-2%,.,32µM*
CNc1nc(-c2cccc(C#N)c2)nc2ccccc12,-3%,1.3µM*,0%,2%[9.22 µM],?
O=C(Nc1nc(-c2nc3ccccc3s2)cs1)c1ccc(S(=O)(=O)N2CCOCC2)cc1,8%,-50%,0%,0%,3.2µM*
CCc1cccc(NC(=O)CCc2nc(-c3cccs3)no2)c1,-5%,-8%,0%,0%,25µM*
COc1ccc(S(=O)(=O)N2c3ccc(Cl)cc3[C@](O)(c3ccccc3Cl)[C@@H]2C(=O)N2CCC[C@H]2C(N)=O)cc1OC,.,-5%,-1%,.,4µM*
O=C(CC1Oc2ccccc2NC1=O)NC1CC1 (centres undefined),0%,13%,1%,-2%,-1%
COc1ccccc1-c1cc(C(=O)N2CCN(c3ccccc3OC)CC2)no1,0%,-16%,0%,0%,0%
O=C(Nc1ncc(Br)s1)C1CCCN1S(=O)(=O)c1cccc2cccnc12 (centres undefined),-8%,-5%,-1%,-2%,8%
COC(=O)c1ccc(OC(=O)c2ccc(OCc3c(C)noc3C)c(OC)c2)cc1,1%,-2%,1%,0%,16%
COCCn1c(=O)[nH]c2cc(C(=O)NC(C)C)ccc2c1=O,-5%,-4%,0%,4%,12%
Cc1ccc(-c2nnc3n2N=C(c2ccccc2)CS3)cc1,15%,-5%,1%,.,.
CCn1c(N2CCN(S(=O)(=O)c3ccccc3C(F)(F)F)CC2)nc2ccccc21,6%,-12%,-2%,0%,32µM*
SMILES,UbGFP stabilizer,Imprint erasure,HBB splicing,Epigenetic mod,ERK AVP inh
O=C(Nc1nccs1)Oc1ccccc1,-4%,-13%,1%,0%,-5%
CS(=O)(=O)N(CC(=O)N1CCN(c2ccccc2)CC1)C1CCCCC1,8%,-4%,0%,-5%,-14%
CN1CCN(S(=O)(=O)c2ccc(-c3ccc(S(=O)(=O)N4CCN(C)CC4)cc3)cc2)CC1,-10%,11%,0%[9.22 µM],-2%,-20%
CCOc1cc(C(=O)Nc2ccc3c(c2)OCO3)ccc1OC(F)F,2%,9%,-4%,0%,20µM*
CN(Cc1ccccc1)c1nc2c(c(=O)[nH]c(=O)n2C)n1Cc1ccccc1Cl,.,-8%,0%[0.369 µM],-2%,16µM*
CCOC(=O)c1cnc(-n2nc(C)cc2C)nc1NC1CCCCC1,-4%,?,-1%,2%,-2%
COCCNc1oc(-c2ccc(OC)cc2)nc1C#N,.,-9%[10.9 µM],.,.,.
Cc1cc(C)n(-c2nc(NC(C)C)nc(NC(C)C)n2)n1,-3%,0%,.,6.3µM*,-18%
Cc1nc2ncnn2c(N2CCN(C(c3ccccc3)c3ccccc3)CC2)c1C,0%,-41%,-8%,-2%,25µM*
O=C1c2cccnc2-c2ncccc21,-7%,4%,-2%,3%,5%
COc1ccc(C2=Nn3c(nnc3-c3ccc(OC)cc3)SC2)cc1,-6%,-21%,5%[1.84 µM],0%,10µM*
c1ccc(CCN2CCN(c3ncnc4c3cnn4-c3ccccc3)CC2)cc1,-3%,-26%,0%,0%,16µM*
COc1ccc(-n2c(Cc3cccn3C)nnc2SCC(=O)Nc2cccc(OC)c2)cc1,4%,-1%,0%,.,?
CC(C)(C)OC(=O)NCCCCCc1nnc(SCC(=O)Nc2cccc(Cl)c2)o1,-4%,-5%,6%[1.84 µM],2%,25µM*
O=C(NCc1cccc(Cl)c1)c1cccnc1,-2%,-1%,3%,0%,-6%
CN1CCN(c2ncc3nc(-c4cccs4)c(=O)n(Cc4ccc(F)cc4)c3n2)CC1,?,-22%,?,4µM*,20%
COc1ccccc1NC(=O)c1c(C)cc(C)nc1SCC(=O)c1ccc(Cl)cc1,.,8%[10.9 µM],.,.,.
Cc1c(C(=O)OCC2CCCO2)[nH]c2c1C(=O)CC(c1ccc(N(C)C)cc1)C2 (centres undefined),-9%,-21%,-1%,2%,25µM*
COc1ccc(C2=Nn3c(nnc3-c3ccccc3OC)SC2)cc1OC,0%,-26%,1%,2%,5µM*
FC(F)(F)c1ccccc1-c1cncnc1-n1ccnc1,0%,-8%,-1%,-3%[9.22 µM],5%
COC(=O)c1[nH]c2cc(OC)c(OC)cc2c1NC(=O)CN1CCN(Cc2ccccc2)CC1,23%,-12%,8%[1.84 µM],-5%,10µM*
COc1ccc(C(=O)NCC(c2cccs2)S(=O)(=O)c2ccc(C)cc2)cc1 (centres undefined),.,16%[10.9 µM],.,.,.
COc1cccc(NC2=NCC(=O)N2Cc2cccs2)c1,-5%,-7%,0%[57.5 µM],4%,-5%
CCN1C(=S)SC(=O)C1=C1C=C(C)N(Cc2ccco2)C(C)=C1,-8%,-31%,13µM*,8%,-21%
O=C(NCCc1ccc(Cl)cc1)C1CCN(C(=O)c2sccc2-n2cccc2)CC1,2%,-18%,-2%[57.5 µM],0%,16µM*
O=C(Nc1ccc2nn(-c3ccccc3)nc2c1)c1ccc2c(c1)OCCO2,14%,-20%,-2%[9.22 µM],-2%,16µM*
CCn1ccc2cc(S(=O)(=O)N3CCCN(C(=O)Nc4cccc(SC)c4)CC3)ccc21,.,-12%[10.9 µM],.,.,.

# Screening results (PubChem)
